# In the supplement of paper PMC8728848:
# The full list was thinned out, with the strongest signals kept by preference.
# Tests used:
# Assay in all cases: glycan array binding signal (z-score within array); higher = stronger binding
# Settings in all cases: glycan notation: IUPAC condensed, linker removed
# [1] = molecular target: Fuc(a1-2)Gal(b1-3)GlcNAc(b1-2)Man(a1-3)[Fuc(a1-2)Gal(b1-3)GlcNAc(b1-2)Man(a1-6)]Man(b1-4)GlcNAc(b1-4)GlcNAc
# Outline: (§1)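 Glycan array data came from 3228 arrays in the Consortium for Functional Glycomics database, and only arrays with an available protein sequence were kept. Glycan names were put into IUPAC-condensed notation, and columns mapping to the same glycan were averaged. The binding signal is a within-array Z-score, averaged across arrays of one protein sequence run at different concentrations or buffers and across linkers. A negative Z-score can be read as non-binding.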
# [2] = molecular target: Fuc(a1-2)Gal(b1-4)GlcNAc(b1-2)Man(a1-3)[Fuc(a1-2)Gal(b1-4)GlcNAc(b1-2)Man(a1-6)]Man(b1-4)GlcNAc(b1-4)GlcNAc
# Outline: as §1
# [3] = molecular target: Fuc(a1-2)Gal(b1-4)GlcNAc(b1-2)Man(a1-3)[Fuc(a1-2)Gal(b1-4)GlcNAc(b1-2)Man(a1-6)]Man(b1-4)GlcNAc(b1-4)[Fuc(a1-6)]GlcNAc
# Outline: as §1
# [4] = molecular target: Fuc(a1-2)Gal(b1-4)GlcNAc(b1-2)[Fuc(a1-2)Gal(b1-4)GlcNAc(b1-4)]Man(a1-3)[Fuc(a1-2)Gal(b1-4)GlcNAc(b1-2)Man(a1-6)]Man(b1-4)GlcNAc(b1-4)GlcNAc
# Outline: as §1
# [5] = molecular target: Fuc(a1-2)Gal(b1-4)[Fuc(a1-3)]GlcNAc
# Outline: as §1
# [6] = molecular target: Fuc(a1-2)Gal6S(b1-4)Glc6S
# Outline: as §1
# [7] = molecular target: Fuc(a1-2)[Gal(a1-3)]Gal(b1-4)GlcNAc(b1-3)[Fuc(a1-2)[Gal(a1-3)]Gal(b1-4)GlcNAc(b1-6)]GalNAc
# Outline: as §1
# [8] = molecular target: Fuc(a1-2)[GalNAc(a1-3)]Gal(b1-4)GlcNAc(b1-3)GalNAc
# Outline: as §1
# [9] = molecular target: Fuc(a1-2)[GalNAc(a1-4)]Gal(b1-4)GlcNAc
# Outline: as §1
# [10] = molecular target: Fuc(a1-3)[Gal(b1-4)]GlcNAc(b1-2)Man(a1-3)[Fuc(a1-3)[Gal(b1-4)]GlcNAc(b1-2)Man(a1-6)]Man(b1-4)GlcNAc(b1-4)GlcNAc
# Outline: as §1
# Gal(a1-3)Gal(b1-3)GlcNAc = molecular target: Gal(a1-3)Gal(b1-3)GlcNAc
# Outline: as §1
# [11] = molecular target: Gal(a1-3)Gal(b1-3)GlcNAc(b1-2)Man(a1-3)[Gal(a1-3)Gal(b1-3)GlcNAc(b1-2)Man(a1-6)]Man(b1-4)GlcNAc(b1-4)GlcNAc
# Outline: as §1
# [12] = molecular target: Gal(a1-3)Gal(b1-3)GlcNAc(b1-6)GalNAc
# Outline: as §1
# [13] = molecular target: Gal(a1-3)Gal(b1-3)[Fuc(a1-4)]GlcNAc(b1-2)Man(a1-3)[Gal(a1-3)Gal(b1-3)[Fuc(a1-4)]GlcNAc(b1-2)Man(a1-6)]Man(b1-4)GlcNAc(b1-4)GlcNAc
# Outline: as §1
# Gal(a1-3)Gal(b1-4)GlcNAc = molecular target: Gal(a1-3)Gal(b1-4)GlcNAc
# Outline: as §1
# [14] = molecular target: Gal(a1-3)Gal(b1-4)GlcNAc(b1-3)GalNAc
# Outline: as §1
# [15] = molecular target: Gal(a1-4)Gal(b1-3)GlcNAc(b1-2)Man(a1-3)[Gal(a1-4)Gal(b1-3)GlcNAc(b1-2)Man(a1-6)]Man(b1-4)GlcNAc(b1-4)GlcNAc
# Outline: as §1
# [16] = molecular target: Gal(b1-3)GalNAc(a1-3)[Fuc(a1-2)]Gal(b1-4)GlcNAc
# Outline: as §1
# [17] = molecular target: Gal(b1-3)GalNAc(b1-4)[Neu5Ac(a2-3)]Gal(b1-4)Glc
# Outline: as §1
# [18] = molecular target: Gal(b1-3)GlcNAc(b1-3)Gal(b1-4)GlcNAc(b1-3)Gal(b1-4)GlcNAc(b1-2)[Gal(b1-3)GlcNAc(b1-3)Gal(b1-4)GlcNAc(b1-3)Gal(b1-4)GlcNAc(b1-6)]Man(a1-6)[Gal(b1-3)GlcNAc(b1-3)Gal(b1-4)GlcNAc(b1-3)Gal(b1-4)GlcNAc(b1-2)Man(a1-3)]Man(b1-4)GlcNAc(b1-4)[Fuc(a1-6)]GlcNAc
# Outline: as §1
# [19] = molecular target: Gal(b1-3)[Fuc(a1-4)]GlcNAc(b1-6)GalNAc
# Outline: as §1
# [20] = molecular target: Gal(b1-3)[Neu5Ac(b2-6)]GalNAc
# Outline: as §1
# [21] = molecular target: Gal(b1-4)GlcNAc(b1-2)Man(a1-3)[Gal(b1-4)GlcNAc(b1-2)Man(a1-6)][Gal(b1-4)GlcNAc(b1-4)]Man(b1-4)GlcNAc(b1-4)[Fuc(a1-6)]GlcNAc
# Outline: as §1
# [22] = molecular target: Gal(b1-4)GlcNAc(b1-3)Gal(b1-4)Glc
# Outline: as §1
# [23] = molecular target: Gal(b1-4)GlcNAc(b1-3)Gal(b1-4)GlcNAc(b1-3)Gal(b1-4)GlcNAc(b1-2)Man(a1-3)[Gal(b1-4)GlcNAc(b1-3)Gal(b1-4)GlcNAc(b1-3)Gal(b1-4)GlcNAc(b1-2)Man(a1-6)]Man(b1-4)GlcNAc(b1-4)GlcNAc
# Outline: as §1
binder,measurement,setting,value
PX9937I-bfa-538-26-538 (Bacteroides fragilis) (protein) DKLDLSPIDYYGSGSYWKTEAQATAYIDGIHKHLRDAAWQHTITFGELRGGRFITGASSDGMGVSNGDIILQNFDETHTGVSKFGDLFGRITNLNLFIARVTDATYLSDEMKNFYLGEVYGLRAFYYFDLYRIYGGVPLRLTADVVEGVIDPNKLYMARSTPKEVMTQIKSDLNKSMEYFGNMNDFDPYKRGKKVYWSKAATECLMGEVYLWTSKVTTGDDVANPADLTIAKTHLESVLNNYNLKMLDDFSQVFNAKNKANDEIIFAIRFLEGEATNSNGTFTYNVGTGSTKNRYQANGEVFGDALDIQNTGNQTYEYNKAVYQNFDDADTRKEATFIASYNKDGKTGELSLYGTHVRKNIGYVNAQGARVYCGDYIFYRLPWVYLTLAEIANMEGDNAAVAKYINLVRKRAYGNAWDETLYAYPETADFTTNELAILHEKDKEFIQEGQRWWDLRRMTLTKGGTPLVFCKEGSLLGDAPILNKSTEAHKLLWPIEKTMLNKDPALEQTPGYK,glycan array binding signal (z-score),[1],5.41
same,glycan array binding signal (z-score),[2],3.93
same,glycan array binding signal (z-score),[3],1.57
same,glycan array binding signal (z-score),[4],1.02
same,glycan array binding signal (z-score),[5],-0.821
same,glycan array binding signal (z-score),[6],2.55
same,glycan array binding signal (z-score),[7],-0.413
same,glycan array binding signal (z-score),[8],-0.541
same,glycan array binding signal (z-score),[9],1.66
same,glycan array binding signal (z-score),[10],3.92
same,glycan array binding signal (z-score),Gal(a1-3)Gal(b1-3)GlcNAc,0.142
same,glycan array binding signal (z-score),[11],0.317
same,glycan array binding signal (z-score),[12],0.142
same,glycan array binding signal (z-score),[13],3.11
same,glycan array binding signal (z-score),Gal(a1-3)Gal(b1-4)GlcNAc,-0.994
same,glycan array binding signal (z-score),[14],-1.27
same,glycan array binding signal (z-score),[15],4.73
same,glycan array binding signal (z-score),[16],-0.45
same,glycan array binding signal (z-score),[17],-0.928
same,glycan array binding signal (z-score),[18],2.69
same,glycan array binding signal (z-score),[19],2.39
same,glycan array binding signal (z-score),[20],-0.133
same,glycan array binding signal (z-score),[21],1.11
same,glycan array binding signal (z-score),[22],0.127
same,glycan array binding signal (z-score),[23],6.36
